Data as given in the supplement of paper PMC3545927.
This is one part of the list. No count for the full screen is at hand.

Target: furin, P09958
Assay: furin cleavage Z-score vs untreated control; higher = more cleavage, active = 3.5 or more, inactive = 1 or less, 8 variable residues between constant flanks
Summary of the method: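 Furin-free reactions served as the baseline for the cleavage Z-score, which is the log read count lowess-adjusted and scaled by median absolute deviation. Counts came from released DNA, adapter-tagged by PCR and sequenced. Purified furin had cut 8-mer peptides fused to a cDNA oligonucleotide on magnetic beads during 7.5, 15 or 30 min at 1:10 enzyme:substrate.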
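Note: purified furin at 1:10 enzyme:substrate in 50 mM HEPES pH 7.5.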

Sequence of furin, P09958 (P09958 whole entry): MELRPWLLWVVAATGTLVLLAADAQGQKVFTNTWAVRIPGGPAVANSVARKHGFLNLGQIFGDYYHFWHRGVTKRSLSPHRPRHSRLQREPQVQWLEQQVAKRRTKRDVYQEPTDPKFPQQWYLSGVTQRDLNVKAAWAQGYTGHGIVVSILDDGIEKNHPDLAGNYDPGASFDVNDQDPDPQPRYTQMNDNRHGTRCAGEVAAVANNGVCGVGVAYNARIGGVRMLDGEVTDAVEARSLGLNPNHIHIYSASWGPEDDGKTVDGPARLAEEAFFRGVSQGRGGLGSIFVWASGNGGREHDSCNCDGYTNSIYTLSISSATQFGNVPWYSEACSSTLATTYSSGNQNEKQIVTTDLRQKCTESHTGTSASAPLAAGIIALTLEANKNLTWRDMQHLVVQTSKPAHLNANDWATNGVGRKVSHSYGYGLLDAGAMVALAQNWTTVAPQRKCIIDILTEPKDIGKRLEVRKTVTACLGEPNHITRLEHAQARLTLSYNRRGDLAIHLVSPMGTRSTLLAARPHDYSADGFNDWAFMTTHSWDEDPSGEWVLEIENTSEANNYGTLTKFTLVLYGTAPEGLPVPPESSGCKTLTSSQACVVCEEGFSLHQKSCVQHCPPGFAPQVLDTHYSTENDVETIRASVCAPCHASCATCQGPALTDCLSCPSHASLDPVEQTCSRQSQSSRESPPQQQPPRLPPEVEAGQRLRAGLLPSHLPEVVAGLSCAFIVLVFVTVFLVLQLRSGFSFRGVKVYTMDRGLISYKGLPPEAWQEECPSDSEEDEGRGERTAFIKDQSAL

Row | Sequence | furin cleavage Z-score (7.5 min) | furin cleavage Z-score (15 min) | furin cleavage Z-score (30 min)
1 | CAEVVTSSWVAGNASASA [HC2217] | 0.949 (inactive) | 3.4 | -0.0256 (inactive)
2 | CANTPCSGSWAGNASASA [HC1841] | -0.658 (inactive) | -0.9 (inactive) | -0.678 (inactive)
3 | CAMEECSQGLAGNASASA [HC1756] | 0.411 (inactive) | 1.43 | 1.65
4 | CATTPCSGCWAGNASASA [HC1920] | -0.899 (inactive) | -0.942 (inactive) | -0.88 (inactive)
5 | CAVVCLSMSYAGNASASA [HC84] | 0.288 (inactive) | -0.622 (inactive) | -0.642 (inactive)
6 | CASFLVFFCFAGNASASA [HC544] | -1.06 (inactive) | -0.337 (inactive) | -0.101 (inactive)
7 | CAGTHGLVSFAGNASASA [HC541] | 1.37 | 0.474 (inactive) | 1.36
8 | CARLKRALDFAGNASASA [FS-2219] | 6.13 (active) | 7.48 (active) | 7.29 (active)
9 | CARLKRQPCAAGNASASA [FS-3227] | 0.299 (inactive) | -0.962 (inactive) | -0.478 (inactive)
10 | CARLKRQVTEAGNASASA [FS-2992] | 11.3 (active) | 12 (active) | 11.2 (active)
11 | CARLKRVEDQAGNASASA [FS-1907] | -1.61 (inactive) | 0.449 (inactive) | -0.817 (inactive)
12 | CAVLATATPPAGNASASA [HC833] | -0.698 (inactive) | -1.92 (inactive) | -0.599 (inactive)
13 | CARSVRSTRDAGNASASA [FS-1075] | 9.44 (active) | 11 (active) | 9.05 (active)
14 | CARDARSVRDAGNASASA [FS-2328] | 2.71 | 4.77 (active) | 5.93 (active)
15 | CAREDRAVRDAGNASASA [FS-2413] | -1.11 (inactive) | 0.317 (inactive) | -0.31 (inactive)
16 | CARDARMSDAAGNASASA [FS-2204] | -1.21 (inactive) | 0.407 (inactive) | 0.769 (inactive)
17 | CARSVRFISNAGNASASA [FS-2821] | -2.17 (inactive) | -0.565 (inactive) | 1.32
18 | CAQMHRKFRSAGNASASA [FS-703] | 6.07 (active) | 8.69 (active) | 6.07 (active)
19 | CAFLWRSFRSAGNASASA [FS-327] | -0.934 (inactive) | -0.656 (inactive) | -0.629 (inactive)
20 | CARGGRDAVIAGNASASA [HC594] | 0.336 (inactive) | 0.26 (inactive) | 0.331 (inactive)
21 | CACHLRRFRSAGNASASA [FS-581] | -0.297 (inactive) | -0.28 (inactive) | 0.354 (inactive)
22 | CARGGRIFRSAGNASASA [FS-1397] | 7.37 (active) | 8.25 (active) | 7.16 (active)

Row | Sequence | furin cleavage Z-score (7.5 min) | furin cleavage Z-score (15 min) | furin cleavage Z-score (30 min)
23 | CATNHRIFRSAGNASASA [FS-384] | 1.71 | 2.99 | 5.79 (active)
24 | CAVVCCSMTYAGNASASA [HC2078] | -0.433 (inactive) | 0.0813 (inactive) | -0.381 (inactive)
25 | CARNRRHVTEAGNASASA [FS-3011] | 12.2 (active) | 12.5 (active) | 9.58 (active)
26 | CARNRRLVSDAGNASASA [FS-3012] | 0.716 (inactive) | 3.37 | 2.68
27 | CAREDRGAYTAGNASASA [FS-2909] | -0.191 (inactive) | 0.288 (inactive) | -1.31 (inactive)
28 | CARCDRDNTEAGNASASA [FS-2896] | -0.96 (inactive) | -0.486 (inactive) | -1.77 (inactive)
29 | CARNRRGAITAGNASASA [FS-1912] | 5.06 (active) | 6.46 (active) | 7.54 (active)
30 | CARNRRALRDAGNASASA [FS-3010] | 7.62 (active) | 8.24 (active) | 7.01 (active)
31 | CARNRRHHRDAGNASASA [FS-709] | 8.79 (active) | 10.1 (active) | 7.04 (active)
32 | CACFDSTVTEAGNASASA [HC1482] | 0.967 (inactive) | -0.854 (inactive) | -1.23 (inactive)
33 | CAFSYDTRCFAGNASASA [HC1479] | -0.0881 (inactive) | -0.998 (inactive) | 0.0108 (inactive)
34 | CALDVVCCSMAGNASASA [HC2105] | -0.768 (inactive) | -1.48 (inactive) | -0.867 (inactive)
35 | CARNRRHPRSAGNASASA [FS-560] | 11.3 (active) | 13.7 (active) | 8.58 (active)
36 | CARIPQAILDAGNASASA [HC330] | -0.397 (inactive) | 0.0404 (inactive) | 0.351 (inactive)
37 | CARNRRSILDAGNASASA [FS-2733] | 6.77 (active) | 9.44 (active) | 8.76 (active)
38 | CARNRRSLSGAGNASASA [FS-2577] | 5.26 (active) | 5.66 (active) | 6.3 (active)
39 | CAVGRVVLSGAGNASASA [HC1002] | -0.201 (inactive) | 2.15 | -1.8 (inactive)
40 | CARNRRTHEFAGNASASA [FS-2048] | -0.109 (inactive) | -0.137 (inactive) | 0.595 (inactive)
41 | CARNRRVAEAAGNASASA [FS-2049] | 2.16 | 3.37 | 3.98 (active)
42 | CALMPQLPGIAGNASASA [HC1160] | 1.4 | 1.95 | 0.83 (inactive)
43 | CAPDYNPPLVAGNASASA [HC1306] | 0.58 (inactive) | -1.42 (inactive) | -0.164 (inactive)
